# The list is not random: actives were taken first. Their share in the collection is about 2.5%.
# LMP1 NFkB inh = reduces LMP1-driven NF-kappaB luciferase signal; inhibition, % at 12.5 µM; hit rate 0.69% among 350,000; LMP1-induced NF-kappaB luciferase reporter cells, luminescence; AID 504558; in the data active = inhibition above about 41%; inconclusive = no clear call, values can overlap the other calls;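 also: 0% = neutral control wells and 100% = reference inhibitor control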
# EWS-Fli inh = blocks EWS/Fli oncoprotein-driven transcription. AID 651661. hit rate 0.67% among 350,000. A673 NR0B1-luciferase reporter, viability-normalised. inhibition, % at 12.6 µM;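 active = mean inhibition of at least 50% after viability correction, with every replicate also passing that limit; inconclusive = mean reaches 50% but only one of two replicates passes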;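 also: firefly luciferase signal divided by Alamar Blue viability fluorescence both relative to DMSO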
# LGR2 inh = inhibitors of bursicon-induced Drosophila LGR2 receptor cAMP signaling. HEK293 LGR2, CRE-luciferase, bursicon-stimulated, 4 h. inhibition, % at 9.99 µM. hit rate 0.35% among 380,000. AID 720647;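 active = drop in luminescence signal, shown as inhibition above about 50% in the replicate tests, limit read from the data, passing the limit was not always enough; inconclusive = probably only some replicates passing the limit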;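 also: agonist challenge used bursicon conditioned medium at about half maximal strength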
# TROY signal inh = TROY signaling inhibition; hit rate 0.98% among 360,000; inhibition, % at 10 µM; Q293 LMP1-TROYcd NF-kB luciferase reporter, 4 h;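 active = compounds whose plate-normalised and pattern-corrected inhibition of the luciferase reporter signal at the single screening dose is 50% or more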
# TWEAK Fn14 block = blocks TWEAK-Fn14 interaction in a reporter cell assay; TWEAK-stimulated Fn14 reporter cells, luciferase luminescence, 8 h; inhibition, % at 10 µM; hit rate 2% among 360,000; AID 1159606; in the data active = inhibition above about 50%
# Starred values were filed as active, the others as inactive; ? = inconclusive; nt = not tested or not shown; ! = not active in a repeat.
SMILES,LMP1 NFkB inh,EWS-Fli inh,LGR2 inh,TROY signal inh,TWEAK Fn14 block
COC(=O)c1c(C)[nH]c(C(=O)/C=C/c2ccccc2F)c1C,-24.7,39.5,-43.7,60.5*,51.2*
O=c1cc(Nc2ccc3c(c2)OCCO3)[nH]c(=O)n1Cc1ccc(F)cc1,8.5,-2.3,-1.2,50.6*,69.5*
COc1ccc(/C=C/c2ccc3cccc(O)c3n2)cc1Br,4.2,-83.0,-63.2,54.1*,72.2*
CNC[C@H]1Oc2ccc(NC(=O)Nc3c(C)noc3C)cc2C(=O)N([C@@H](C)CO)C[C@@H]1C,nt,-5.2,-9.3,nt,nt
CCCNC(=O)C[C@@H]1C[C@@H]2c3cc(NS(=O)(=O)c4cccc(OC)c4)ccc3O[C@@H]2[C@H](CO)O1,nt,-1.4,-1.8,nt,nt
COc1ccc2[nH]c3c(c2c1)CCn1c-3nc2ccccc2c1=O,-44.9,nt,nt,8.6,51.4*
COc1ccc(NC(=O)C2C(c3ccccc3)C2(Cl)Cl)c(OC)c1 (stereo not given),-3.0,13.1,5.6,27.8,32.2
CC(C)CC#Cc1ccc2c(c1)O[C@@H](CN(C)C(=O)Cc1ccncc1)[C@@H](C)CN([C@@H](C)CO)S2(=O)=O,nt,14.3,-9.6,nt,nt
O=C(N[C@@H]1CC[C@@H](CCNC(=O)C2CCC2)O[C@H]1CO)c1ccccn1,nt,2.8,5.7,nt,nt
CCC(=O)Nc1ccc(-c2ccc(N3CCC(C)CC3)nn2)cc1,-31.4,nt,nt,25.1,-9.6
Cc1occc1-c1nc(-c2ccccn2)no1,13.8,nt,nt,3.2,61.8*
COc1ccc(-c2nnc(SCC(=O)/C(C#N)=C(\C)N)o2)cc1,-2.2,nt,nt,31.0,65.4*
C[C@H](CO)N1C[C@H](C)[C@H](CN(C)Cc2ccncc2)Oc2ncc(C#CCC3CCCC3)cc2C1=O,nt,4.1,-12.3,nt,nt
O=C(Oc1ccc(C(=S)N2CCC(O)CC2)cc1)c1ccc(Cl)cc1,10.7,2.6,6.1,56.8*,-28.9
C[C@@H]1CN([C@@H](C)CO)C(=O)c2cc(-c3cncnc3)cnc2O[C@@H]1CN(C)C(=O)Cc1cccnc1,nt,-4.0,22.5,nt,nt
C[C@@H]1CCCCO[C@@H](CN(C)C(=O)Nc2cccc3ccccc23)[C@@H](C)CN([C@H](C)CO)C(=O)c2cc(NC(=O)c3ccncc3)ccc2O1,nt,-2.7,-4.1,nt,nt
Clc1cccc(CN2CCCCCC2)c1,80.2*,16.5,-7.9,-9.5,2.1
CCC(C(=O)NC(C)CCc1ccccc1)n1nc(C)n2c(cc3occc32)c1=O (stereo not given),-5.9,nt,nt,6.6,99.7*
CN(C)c1ccc(Cc2ccc(N(C)C)cc2)cc1,5.4,-9.9,-1.8,-1.3,9.1
CCOc1ccccc1/C=N/n1nnnc1N,8.9,10.1,-11.5,-10.4,73.6*
COC(=O)c1ccc2nc(-c3ccc4c(c3)OCO4)cn2c1,48.2*,2.1,82.9*,41.3,89.0*
O=C(C[C@H]1C[C@@H]2c3cc(NC(=O)c4cccnc4)ccc3O[C@@H]2[C@@H](CO)O1)NC1CCCC1,nt,-5.0,13.5,nt,nt
Cc1oc(-c2cc(F)ccc2F)nc1CN1CCN(c2ncnc3ccccc23)CC1,18.5,-2.7,4.9,28.5,52.2*
CC(C)(C)[S@](=O)N1Cc2cc(C(=O)N3CCCCC3)nc(-c3cccc(-c4ccc(C#N)cc4)c3)c2[C@@H]1CCO,nt,10.3,3.6,nt,nt
CCC(CC)NC(=O)Nc1cccc(C)c1C,0.1,9.8,12.5,-1.5,-1.2
SMILES,LMP1 NFkB inh,EWS-Fli inh,LGR2 inh,TROY signal inh,TWEAK Fn14 block
CC1CCN(c2nc3ccc(C(=O)O)cc3s2)CC1,62.9*,nt,nt,34.4,96.5*
COc1ccc(OC)c(S(=O)(=O)NCCc2csc(-c3cccnc3)n2)c1,-3.2,14.5,20.3,-8.6,25.4
O=C1CC(c2ccc3c(c2)OCCO3)Oc2ccc([N+](=O)[O-])cc21 (stereo not given),-25.9,-20.2,-31.1,84.7*,98.5*
Nc1ccccc1C#CC(=O)c1ccccc1,-26.9,66.5*,28.1,49.8,94.7*
O=C1c2cccc(NCCNCCO)c2C(=O)c2cccc(NCCNCCO)c21,9.8,58.8*,91.8*,-6.0,17.4
C[C@H](NC(=O)C[C@H]1CC[C@@H](NC(=O)Nc2ccc3c(c2)OCO3)[C@@H](CO)O1)c1ccccc1,nt,-24.1,7.6,nt,nt
O=C1CC(C(=O)N2CCCc3ccccc32)CN1c1ccc(Cl)cc1 (stereo not given),1.7,nt,-4.0,6.9,20.9
C[C@@H]1CN([C@H](C)CO)C(=O)c2cccc(NC(=O)c3cnccn3)c2O[C@H]1CN(C)S(=O)(=O)c1cccs1,nt,-5.3,-11.6,nt,nt
O=C(O)c1ccc2nc(-c3ccccc3)sc2c1,10.7,27.8,63.0*,-11.6,78.6*
O=C(O)C1C2C=CC(C2)C1C(=O)NCCC1=CCCCC1 (stereo not given),-14.4,nt,0.8,-19.4,3.8
Cc1ccc(CS(=O)Cc2ccc(C(=O)N3CCN(c4cccc(C)c4C)CC3)o2)cc1 (stereo not given),-0.1,-3.2,1.4,57.0*,12.5
CCC(=O)N1[C@@H]2c3cccc(=O)n3C[C@@H]2[C@@H](CO)[C@@H]1C(=O)NC1CCCCC1,nt,8.2,-8.7,nt,nt
COc1cc(C(=O)NC2CCN(C)CC2)ccc1Nc1ncc2c(n1)N(C1CCCCC1)CCC(=O)N2C,7.3,75.8*,-11.1,-4.7,-14.0
Oc1c(N=NC(=S)Nc2ccccc2F)c2ccccc2n1Cc1ccccc1Cl,?,44.2,-10.3,17.2,-5.6
C=C[C@H](OC)[C@@H](OC(=O)Nc1ccc(SC)cc1)c1ccc(OCCO)cc1,nt,-11.1,nt,nt,nt
CO[C@@H](CN(C)S(=O)(=O)c1ccc(Cl)cc1)[C@H](C)CN(C(=O)Nc1ccccc1F)[C@H](C)CO,nt,-25.4,-8.4,nt,nt
Cc1ccn2cc(C(=O)Nc3ccc4c(c3)OCCO4)nc2c1,7.2,nt,nt,49.0,62.2*
COc1ccc(C(=O)Nc2c(-c3ccccc3)nc3ccccn23)c(OC)c1,6.8,2.1,-4.4,12.3,56.0*
CC1(C)Cc2nc3sc4c(SCC(=O)O)ncnc4c3cc2CO1,52.3*,46.2,9.3,-34.1,16.6
COC(=O)C1=C(C)NC(C)=C([N+](=O)[O-])C1c1ccccc1C(F)(F)F (stereo not given),54.8*!,-17.4,-3.6,-8.6,1.9
C/C=C/c1ccc2c(c1)O[C@@H](CN(C)C(=O)COC)[C@H](C)CN([C@H](C)CO)S2(=O)=O,nt,-10.8,12.6,nt,nt
Cc1ccccc1N=C1SC(CC(=O)Nc2ccc3ccccc3c2)C(=O)N1Cc1ccccn1 (stereo not given),-17.1,nt,10.0,26.7,71.5*
O=C(COC(=O)c1nc(Cl)c(Cl)c(Cl)c1Cl)NCc1ccccc1,-30.4,31.1,-20.5,32.3,85.1*
C[C@H](CO)N1C[C@H](C)[C@H](CN(C)Cc2ccc(C(=O)O)cc2)Oc2c(NS(=O)(=O)c3cn(C)cn3)cccc2C1=O,nt,-0.9,-10.7,nt,nt
COc1ccc(CNC(=O)C2CC(=O)N(c3ccc(OCC(=O)N4CCCCC4)cc3)C2)cc1 (stereo not given),3.0,nt,nt,57.9*,13.2

# Bioassay records (PubChem)
